Among the data in PubChem BioAssay (NCATS) are activity change, negative = inhibition, Potency and outcome values, retold here.

Several values for one entry are separate records, joined by “and”; a condition that tells them apart may be missing. Equal values may be shown once. Values without a mark were called inactive. Results filed as inconclusive are left out. Activity calls are given as the source filed them. Unless noted, calls come from the whole dose curve; as a rule, active = well fitted curve in either direction with a large enough effect (not every such curve was filed as active); inconclusive = small, poorly fitted or top-dose-only effect, or another doubt; inactive = flat fitted curve, though single readings scatter. Where only a bound is given, the exact number is not on record here.

The nature of experiment [1]: AP1 Signaling Pathway (AID 357).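 Note: ME-180 reporter cells stimulated with EGF at its EC50 level; % is set by controls: 0 for no effect and ±100 for the full control effect.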 As to conditions: ME-180 AP-1-bla reporter, EGF-induced, beta-lactamase ratio, 5 h. In short, it runs like this:
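Modulation of EGF-driven AP-1 transcription was assessed with a beta-lactamase reporter in ME-180 cells. Compound and EC50 EGF were co-incubated 5 hours at 37 °C before 2.5-hour CCF4 loading at room temperature and dual-emission reading.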

The target of experiment [2] is Cytochrome P450 1A2 (Homo sapiens) (UniProt P05177). The experiment in a line: p450-cyp1a2 (AID 410; calls by dose curve; note: potency is the fitted concentration of half-maximal effect;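 for activity change, negative = inhibition: -100% = full effect of reference inhibitor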). As to conditions: recombinant CYP1A2, luciferin-ME demethylation, luminescence; series mostly up to 57 µM. In a few lines:
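Luminescent demethylation readout: Luciferin-ME (100uM, equal to Km) turned over by 20nM CYP1A2 for 60 min at room temperature after NADPH regeneration addition, following 10 min compound preincubation. Normalization used 57 uM furafylline as full inhibition.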

Experiment [3] in a line: NFAT Signaling Pathway (AID 444).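 Note: carbachol stimulus at about its EC50 of 1 µM final; % is set by controls: 0 for no effect and ±100 for the full control effect.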 As to conditions: Jurkat NFAT-bla M1, carbachol, beta-lactamase ratio, 5 h. In a few lines:
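Jurkat cells with NFAT-driven β-lactamase reporter and co-expressed M1 receptor, stimulated with carbachol (final 1 uM, ~EC50), compound titration, 5 h at 37 °C. CCF4 loaded 1 h at RT; 460/530 nm ratio gave %activity and AC50.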

Experiment [4] is described as follows: Stat Signaling Pathway (AID 446).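 Note: ME-180 cervical cancer cells given 40 pM IL-6 alongside compound; SIE-controlled beta-lactamase reporter measured as 460/530 nm FRET emission ratio; % is set by controls: 0 for no effect and ±100 for the full control effect.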 As to conditions: ME-180 (cervical carcinoma) SIE beta-lactamase reporter, IL-6 stimulated, 5 h; series mostly up to 17.2 µM. In short, it runs like this: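 Overnight-plated ME-180 cells bearing a STAT Inducible Element beta-lactamase reporter; 5 h co-exposure to compound and 40 pM IL-6; values normalized to 300 pM IL-6 and 125 nM JAK inhibitor controls.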

Experiment [5] concerns the target Glucocorticoid receptor (Homo sapiens) (UniProt P04150). The experiment in a line: GR-GFP Redistribution (AID 450;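 active = compounds whose dose series gives a full or clear partial fitted curve of increased nuclear translocation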; note: potency is the fitted concentration of half-maximal effect). As to conditions: U2OS GR-GFP nuclear translocation, laser cytometry, 2 h.
For experiment [6] the target is unchanged. The experiment in a line: GR-EFC Redistribution (AID 451; calls by dose curve; note: potency is the fitted concentration of half-maximal effect). Particulars: CHO-K1 GR-EFC translocation, beta-gal luminescence, 2 h. In a few lines: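 CHO-K1 cells expressing nuclear EA and GR-ED fragments of b-gal; compounds titrated up to 46 uM final, 2 h at 37 C. GR nuclear translocation read as complemented b-gal luminescence after 1 h RT detection.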
Experiment [7] has as its target Mitogen-activated protein kinase 10 (Mus musculus) (UniProt Q61831). The experiment in a line: JNK3 AlphaScreen Assay (AID 530).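 Note: kinase came from lysate of stimulated human HepG2 cells; signal reports phosphorylation of biotinylated GST-cJun 1-79 at Ser73 with 10 µM ATP; % is set by controls: 0 for no effect and ±100 for the full control effect.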 As to conditions: JNK3 lysate, c-Jun phosphorylation; series mostly up to 57.1 µM. In a few lines:
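Activity was read by AlphaScreen after JNK3-containing HepG2 lysate (cytokine pre-activated) phosphorylated biotinylated GST-cJun with 10 uM ATP at room temperature. Phospho-Ser73 cJun antibody with Protein-A acceptor beads provided detection.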

A short description of experiment [8]: Cell Viability - BJ (AID 421; calls by dose curve;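 note: potency is the fitted concentration of half-maximal effect; cells exposed to compound for 40 hours at 37 °C before readout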). As to conditions: BJ fibroblast viability, qHTS. In short, it runs like this:
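Quantitative HTS: ATP depletion in BJ cells after 40 hr compound exposure in complete culture medium, detected with CellTiter-Glo; AC50 from standard Hill fits.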
A general note: qHTS replaces the single test concentration by a dilution series.

Experiment [9] in a line: Cell Viability - Jurkat (AID 426;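 active = dose-dependent loss of cell ATP signal giving a full or clear fitted curve, ranked by lower potency value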;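 note: potency is the fitted concentration of half-maximal effect; cells exposed to compound for 40 hours at 37 °C before ATP read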). Particulars: qHTS. In short, it runs like this: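 Cytotoxicity taken as drop in cellular ATP (CellTiter-Glo luminescence, 20 min room temperature) after 40 hr, 37C treatment of 5000 Jurkat Clone E6-1 cells per well; concentration-response fitted with Hill equation for AC50.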
A short description of experiment [10]: Cell Viability - Hek293 (AID 427;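 active = compounds whose dose-response curve shows a full or clear partial loss of cell viability, called from curve shape rather than a numeric limit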;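 note: potency is the fitted concentration of half-maximal effect; cells exposed to compound for 40 hours at 37 °C before reading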). As to conditions: qHTS. In short, it runs like this:
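AC50 values derive from Hill-modelled concentration-response of ATP-based luminescence, normalized between DMSO-only and 100 uM tamoxifen controls. Cells were exposed in complete culture medium for 40 hr at 37 °C before detection.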

A short description of experiment [11]: Cell Viability - HepG2 (AID 433; calls by dose curve; note: potency is the fitted concentration of half-maximal effect). Particulars: qHTS. In a few lines:
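HepG2 hepatocellular carcinoma cells (1500/well) were treated with compounds for 40 h at 37 °C in complete medium; intracellular ATP was read by CellTiter-Glo luminescence. Data were normalized to DMSO and 100 uM tamoxifen, and AC50 came from Hill fits.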

Experiment [12] is described as follows: Cell Viability - MRC5 (AID 434; calls by dose curve;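 note: potency is the fitted concentration of half-maximal effect; potency reflects cytotoxicity seen as loss of intracellular ATP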). As to conditions: MRC5 lung fibroblast viability, qHTS. In short, it runs like this:
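ATP luminescence read-out (CellTiter-Glo, 20 min RT) after 40 hr, 37 °C compound exposure of 1500 MRC5 cells/well. Data normalized to DMSO (basal) and 100 uM tamoxifen (100% inhibition); AC50 from standard Hill equation.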

Experiment [13] in a line: Cell Viability - SK-N-SH (AID 435; calls by dose curve; note: potency is the fitted concentration of half-maximal effect). As to conditions: SK-N-SH neuroblastoma cell viability qHTS. In short, it runs like this: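 SK-N-SH human neuroblastoma cells (1500/well) were exposed to compounds in complete medium for 40 h at 37 °C, and intracellular ATP was then measured by CellTiter-Glo luminescence. AC50 was taken from Hill fits, normalized to DMSO and 100 uM tamoxifen.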

The nature of experiment [14]: Cell Viability - N2a (AID 540; active = well fitted curve in the direction sought with a large enough effect; an effect the other way counts as inactive or inconclusive;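 note: plate controls were DMSO alone for no effect and tamoxifen control for full effect; nearly all actives have a fitted effect of over 45% in size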). As to conditions: N2a mouse neuroblastoma cell viability; series mostly up to 92.2 µM. In a few lines: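 CellTiter-Glo ATP luminescence, read 20 min after reagent at room temperature, reported viability following 40 h compound treatment at 37 °C. N2a mouse neuroblastoma cells seeded 1500/well; Hill equation gave AC50.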
Experiment [15] can be described thus: Cell Viability - NIH 3T3 (AID 541; active = well fitted curve in the direction sought with a large enough effect; an effect the other way counts as inactive or inconclusive;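 note: plate controls were DMSO alone for no effect and tamoxifen positive control for full effect; nearly all actives have a fitted effect of over 25% in size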). Particulars: NIH 3T3 cell viability, qHTS; series mostly up to 92.2 µM. In short, it runs like this:
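Intracellular ATP (CellTiter-Glo luminescence, 20 min at room temperature) measured after 40 hr compound exposure at 37 °C of 1000 NIH 3T3 mouse fibroblasts/well in complete medium; AC50 derived by Hill-equation modelling of qHTS concentration-response curves.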

A short description of experiment [16]: Cell Viability - HUV-EC-C (AID 542; active = well fitted curve in the direction sought with a large enough effect; an effect the other way counts as inactive or inconclusive; note: % is set by controls: 0 for no effect and ±100 for the full control effect; nearly all actives have a fitted effect of over 35% in size). Particulars: HUV-EC-C endothelial cell viability, qHTS; series mostly up to 92.2 µM. In short, it runs like this:
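CellTiter-Glo luminescence measured ATP loss in HUV-EC-C cells (1000/well) after 40 hr compound exposure at 37 °C, in complete culture medium. Concentration-response data were Hill-fitted to give AC50.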

Experiment [17] in a line: Cell Viability - H-4-II-E (AID 543; active = well fitted curve in the direction sought with a large enough effect; an effect the other way counts as inactive or inconclusive; note: % is set by controls: 0 for no effect and ±100 for the full control effect; nearly all actives have a fitted effect of over 35% in size). Particulars: H-4-II-E rat hepatoma viability; series mostly up to 92.2 µM. In a few lines:
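CellTiter-Glo luminescence (intracellular ATP) measured after 40 h compound exposure at 37 °C in H-4-II-E rat hepatoma cells seeded at 1500/well. Values are AC50s fitted with the standard Hill equation.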

Experiment [18] can be described thus: Cell Viability - SH-SY5Y (AID 544; active = well fitted curve in the direction sought with a large enough effect; an effect the other way counts as inactive or inconclusive;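 note: 0% = DMSO alone and -100% = 100 µM tamoxifen; nearly all actives have a fitted effect of over 55% in size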). As to conditions: SH-SY5Y neuroblastoma cell viability; series mostly up to 92.2 µM. In short, it runs like this:
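Cytotoxicity measured via ATP-dependent luciferase luminescence (CellTiter-Glo) following 40 h, 37 °C exposure of 1500 SH-SY5Y cells per well. Concentration-response data were fitted with the standard Hill equation to give AC50.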

The nature of experiment [19]: Cell Viability - Renal Proximal Tubule (AID 545; active = well fitted curve in the direction sought with a large enough effect; an effect the other way counts as inactive or inconclusive;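 note: 0% = DMSO only and -100% = 100 µM tamoxifen; nearly all actives have a fitted effect of over 40% in size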). Particulars: renal proximal tubule cells viability, primary cells of rat origin; series mostly up to 91.7 µM. In a few lines:
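Primary rat renal proximal tubule cells (1000/well) were treated with compounds for 40 hr at 37 °C in complete medium. Intracellular ATP was measured by CellTiter-Glo luminescence, and AC50 values came from Hill-equation fits of concentration-response data.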

Experiment [20] deals with Lysosomal acid glucosylceramidase (Homo sapiens) (UniProt P04062). The experiment in a line: Glucocerebrosidase-p2 (AID 348; in the data active = potency below about 10 µM; note: potency is the fitted concentration of half-maximal effect). Particulars: purified GBA, blue fluorogenic substrate, 40 min. In short, it runs like this:
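Normal human glucocerebrosidase (0.2 nM) with blue fluorogenic substrate (80 uM final) in citrate/phosphate pH 5.9 with 10mM sodium taurocholate, 0.01% tween-20; 40 min RT, NaOH/glycine stop; fluorescence Ex 365/Em 440; AC50 from a titration from 0.6 nM upwards.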

Sequence of Cytochrome P450 1A2 (Homo sapiens) (P05177 whole entry, looked up): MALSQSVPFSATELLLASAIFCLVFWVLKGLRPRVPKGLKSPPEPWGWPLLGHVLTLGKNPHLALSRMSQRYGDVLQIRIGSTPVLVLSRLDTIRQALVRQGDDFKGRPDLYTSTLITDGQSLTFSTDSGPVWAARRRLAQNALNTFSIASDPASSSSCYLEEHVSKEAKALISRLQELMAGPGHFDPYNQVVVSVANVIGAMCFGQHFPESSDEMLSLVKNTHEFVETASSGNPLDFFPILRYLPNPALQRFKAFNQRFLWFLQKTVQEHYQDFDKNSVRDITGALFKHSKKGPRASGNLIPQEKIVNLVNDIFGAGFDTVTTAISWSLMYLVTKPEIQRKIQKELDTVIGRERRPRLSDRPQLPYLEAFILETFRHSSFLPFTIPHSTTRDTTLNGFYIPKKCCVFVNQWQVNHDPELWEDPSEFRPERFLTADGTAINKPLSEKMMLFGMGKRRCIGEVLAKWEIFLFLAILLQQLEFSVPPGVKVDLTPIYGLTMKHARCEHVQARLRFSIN
Sequence of Glucocorticoid receptor (Homo sapiens) (P04150 whole entry, looked up, the tested form may be a part): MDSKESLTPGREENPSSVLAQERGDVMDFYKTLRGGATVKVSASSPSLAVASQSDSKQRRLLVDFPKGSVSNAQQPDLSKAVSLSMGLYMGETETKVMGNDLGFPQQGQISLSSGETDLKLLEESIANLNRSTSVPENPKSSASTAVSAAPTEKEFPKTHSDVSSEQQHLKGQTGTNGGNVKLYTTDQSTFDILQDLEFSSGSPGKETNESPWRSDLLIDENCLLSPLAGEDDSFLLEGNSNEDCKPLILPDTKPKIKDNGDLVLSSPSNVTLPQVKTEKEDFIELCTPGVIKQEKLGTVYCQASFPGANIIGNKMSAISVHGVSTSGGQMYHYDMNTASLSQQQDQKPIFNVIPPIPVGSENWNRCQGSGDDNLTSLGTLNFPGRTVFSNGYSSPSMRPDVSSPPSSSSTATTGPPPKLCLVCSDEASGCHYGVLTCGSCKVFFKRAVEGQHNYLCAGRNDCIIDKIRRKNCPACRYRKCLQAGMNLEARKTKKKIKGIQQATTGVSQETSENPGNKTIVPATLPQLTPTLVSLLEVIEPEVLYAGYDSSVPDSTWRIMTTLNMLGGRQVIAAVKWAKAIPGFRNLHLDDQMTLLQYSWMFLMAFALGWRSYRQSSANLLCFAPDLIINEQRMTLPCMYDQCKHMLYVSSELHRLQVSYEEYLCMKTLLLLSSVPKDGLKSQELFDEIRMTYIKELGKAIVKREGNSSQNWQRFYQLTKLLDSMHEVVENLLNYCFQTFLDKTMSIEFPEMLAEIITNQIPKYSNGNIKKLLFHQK
Sequence of Lysosomal acid glucosylceramidase (Homo sapiens) (P04062 whole entry, looked up): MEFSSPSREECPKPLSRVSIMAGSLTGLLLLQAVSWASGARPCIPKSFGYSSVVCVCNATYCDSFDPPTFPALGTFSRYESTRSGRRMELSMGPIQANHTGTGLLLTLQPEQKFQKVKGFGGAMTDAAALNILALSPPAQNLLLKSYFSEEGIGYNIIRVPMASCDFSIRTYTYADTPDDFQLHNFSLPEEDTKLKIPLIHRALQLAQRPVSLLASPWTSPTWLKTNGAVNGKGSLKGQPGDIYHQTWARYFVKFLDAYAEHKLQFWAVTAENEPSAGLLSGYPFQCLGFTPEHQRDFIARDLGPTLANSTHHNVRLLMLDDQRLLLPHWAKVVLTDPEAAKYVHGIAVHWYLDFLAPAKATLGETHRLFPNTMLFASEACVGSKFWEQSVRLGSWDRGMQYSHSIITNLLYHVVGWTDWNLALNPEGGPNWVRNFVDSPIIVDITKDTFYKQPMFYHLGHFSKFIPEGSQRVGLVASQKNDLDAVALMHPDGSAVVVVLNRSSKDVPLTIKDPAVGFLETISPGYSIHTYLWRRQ

For the compound `Cc1oncc1C(=O)Nc1ccc(C(F)(F)F)cc1`, the activity change, negative = inhibition was -20.4% and 3.89% in [1] (at 17.2 µM (top of the series)); -1.93% in [1] (at 38 µM (top of the series)); 0.0794% and 7.99% in [3] (at 17.2 µM (top of the series)); -5.42% in [3] (at 38 µM (top of the series)). The Potency in experiment [2] was 631 nM (active) and 63.1 nM (active); in [5], > 46 µM and > 20.6 µM; in experiment [6] it was > 46 µM and > 20.6 µM. The compound was classed as inactive in experiment [4] and in experiment [7].

For `NS(=O)(=O)c1cc2c(cc1Cl)NC=NS2(=O)=O`, the activity change, negative = inhibition in experiment [1] (at 17.2 µM (top of the series)) is 10.4% and 2.47%; in experiment [1] (at 38 µM (top of the series)), -2.75%; in experiment [3] (at 17.2 µM (top of the series)), -2.56% and 9.37%; in experiment [3] (at 38 µM (top of the series)) it was 8.02%. Besides, the Potency in experiment [8], in experiment [9], in experiment [10], in [11], in [12] and in [13] was greater than 92 µM throughout. For the same compound, the outcome in experiment [4], in experiment [7], in experiment [14], in [16], in experiment [18] and in experiment [19] was inactive. Further, the Potency entry in experiment [15] and in [17] was “inactive” throughout.

As for `Cc1cnc(NC(=O)C2=C(O)c3ccccc3S(=O)(=O)N2C)s1`, the activity change, negative = inhibition in experiment [1] (at 17.2 µM (top of the series)) is -12.9%; in experiment [1] (at 38 µM (top of the series)), 1.25%; in experiment [3] (at 17.2 µM (top of the series)) it was -9.71%; in experiment [3] (at 38 µM (top of the series)), 11.3%. For the same compound, the compound was classed as inactive in [4] and in [7]. Also, the Potency was > 46 µM and > 20.6 µM in experiment [5]; greater than 46 µM in [6].

As to `CN1CCN(CCCN2c3ccccc3Sc3ccc(C(F)(F)F)cc32)CC1`, the Potency is greater than 11.4 µM in experiment [20]; > 46 µM and > 20.6 µM in experiment [5]; > 46 µM and > 20.6 µM and > 9.22 µM in [6]. The activity change, negative = inhibition in experiment [1] (at 17.2 µM (top of the series)) is 7.77% and 23.2%; in experiment [1] (at 38 µM (top of the series)), 29.9%. The outcome in experiment [4] and in experiment [7] was inactive.

Regarding `N[C@@H]1CONC1=O`, the activity change, negative = inhibition is 4.13% and -17.2% in experiment [1] (at 17.2 µM (top of the series)); 6.67% and -0.268% and -2.74% in experiment [1] (at 38 µM (top of the series)); -1.83% in experiment [3] (at 17.2 µM (top of the series)); -6.1% and -4.54% and -4.29% in experiment [3] (at 38 µM (top of the series)). Besides, the Potency entry in experiment [2] is “inactive”. The compound was classed as inactive in [4] and in experiment [7]. Moreover, the Potency was > 46 µM and > 20.6 µM in experiment [5]; > 46 µM and > 20.6 µM in experiment [6].

For the compound `Nc1nc2c(ncn2COCCO)c(=O)[nH]1`, the activity change, negative = inhibition in experiment [1] (at 17.2 µM (top of the series)) is 10.5% and -13.7%; in [1] (at 38 µM (top of the series)), 1.53%; in [3] (at 17.2 µM (top of the series)), -0.796% and 22.4%; in experiment [3] (at 38 µM (top of the series)) it was 9.44%. For the same compound, in [2], the Potency entry is “inactive”. For the same compound, the result in experiment [4] and in experiment [7] was inactive. For the same compound, the Potency was > 46 µM and > 20.6 µM in experiment [5]; > 46 µM and > 20.6 µM in experiment [6].

Take `C1COC(NC(C2CC2)C2CC2)=N1`: the activity change, negative = inhibition in experiment [1] (at 17.2 µM (top of the series)) is -19.2% and -1.91%; in [1] (at 38 µM (top of the series)) it was -23.4%; in experiment [3] (at 17.2 µM (top of the series)), -20.2% and 11.2%; in [3] (at 38 µM (top of the series)), -2.75%. In experiment [2], the Potency entry is “inactive”. Moreover, the call in experiment [4] and in experiment [7] was inactive.

In the case of `O=C1CCc2cc(OCCCCc3nnnn3C3CCCCC3)ccc2N1`, the activity change, negative = inhibition in experiment [1] (at 17.2 µM (top of the series)) is -11%; in [1] (at 38 µM (top of the series)), -14.1%; in [3] (at 17.2 µM (top of the series)), -6.28%; in [3] (at 38 µM (top of the series)) it was -9.05%. Further, the Potency entry in experiment [2] is “inactive”. The outcome in experiment [4] and in [7] was inactive. For the same compound, the Potency is > 46 µM and > 20.6 µM in experiment [5]; greater than 46 µM in experiment [6].

With `NNCCc1ccccc1`, the activity change, negative = inhibition in [1] (at 17.2 µM (top of the series)) was -1.06%; in [1] (at 38 µM (top of the series)) it was 26%; in experiment [3] (at 17.2 µM (top of the series)), -10.8%; in experiment [3] (at 38 µM (top of the series)), -17.1%. Besides, the Potency is 3.16 µM (active) and 1 µM (active) in experiment [2]; > 46 µM and > 20.6 µM in experiment [5]; > 46 µM and > 20.6 µM in experiment [6]. Further, the outcome in experiment [4] and in experiment [7] was inactive.
